# Data as given in the supplement of paper PMC8728848.
# The full list was thinned out, with the strongest signals kept by preference.
# B1: PX14343I-pdi-501-30-501 (Parabacteroides distasonis) (protein)
# chain: SDQYSTETFWKTKEHASAGIMGCYNALKLWRSLHTMEFDMLTANAMPYNEANGTQAIGKGEHLSTTALIGSLWKNCYVGIGRTNTFIANVGGVDMDESEKAKMVGEAKFLRAFYYLSLVDKFGGVPLIIDAPNADEQAELPRNSKEEVVNQIVKDLEEAAAVLPDTYASSDLGRATKGAALALKARTLLYNSRWAEAAQAAKQVMESGVYQLFNDYRHFFSEDNKYNCEVIFDIEAKLPEYPTDYDQNIWRLNRPAPLKELVDTYLCVDGKTIEESPLYDPTRPYENRDPRLLKSIVCIGYPYLGKTITKEDVATTGFGVKKYTSYEDDVTIPLVERSAFNFILIRYAEVLLTYAEAQNEASGPDQSVYDAINQLRRRPDINMPEVPKGLTKDQMREVIRRERRIELTFEGLYYSDILRWKTAEKENNGMMHNYEGIEVVKRSFNPKRDYLWPIPYNQTVLNPNLEQNPNWD
# Tests used:
# Test in all cases: glycan array binding signal (z-score within array); higher = stronger binding
# Details in all cases: glycan notation: IUPAC condensed, linker removed
# [1] = target: Gal(b1-4)GlcNAc(b1-3)[Gal(b1-4)GlcNAc(b1-6)]Gal(b1-4)GlcNAc
# Method in brief: (§1)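 Glycan array data were curated from 3228 arrays in the Consortium for Functional Glycomics database and kept only where the protein sequence was available. Glycan names were converted to IUPAC-condensed notation, and columns mapping to the same glycan were averaged. The binding signal is a within-array Z-score, averaged across arrays of the same protein sequence at different concentrations or buffers and across linkers. Negative Z-scores can be read as non-binding.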
# Gal3S(b1-4)Glc = target: Gal3S(b1-4)Glc
# Method in brief: as §1
# Gal6S(b1-3)GlcNAc = target: Gal6S(b1-3)GlcNAc
# Method in brief: as §1
# [2] = target: GalNAc(a1-3)GalNAc(b1-3)Gal(a1-4)Gal(b1-4)Glc
# Method in brief: as §1
# GalNAc(b1-3)GalNAc = target: GalNAc(b1-3)GalNAc
# Method in brief: as §1
# [3] = target: GalNAc(b1-4)GlcNAc(b1-2)Man(a1-3)[GalNAc(b1-4)GlcNAc(b1-2)Man(a1-6)]Man(b1-4)GlcNAc(b1-4)GlcNAc
# Method in brief: as §1
# Glc(a1-6)Glc(a1-6)Glc = target: Glc(a1-6)Glc(a1-6)Glc
# Method in brief: as §1
# Glc(b1-6)Glc = target: Glc(b1-6)Glc
# Method in brief: as §1
# [4] = target: GlcNAc(a1-4)Gal(b1-4)GlcNAc(b1-3)Gal(b1-4)[Fuc(a1-3)]GlcNAc(b1-3)Gal(b1-4)[Fuc(a1-3)]GlcNAc
# Method in brief: as §1
# [5] = target: GlcNAc(b1-3)Gal(b1-4)GlcNAc(b1-2)Man(a1-3)[GlcNAc(b1-3)Gal(b1-4)GlcNAc(b1-2)Man(a1-6)]Man(b1-4)GlcNAc(b1-4)[Fuc(a1-6)]GlcNAc
# Method in brief: as §1
# [6] = target: GlcNAc(b1-3)Gal(b1-4)GlcNAc(b1-3)Gal(b1-4)GlcNAc(b1-2)[GlcNAc(b1-3)Gal(b1-4)GlcNAc(b1-3)Gal(b1-4)GlcNAc(b1-6)]Man(a1-6)[GlcNAc(b1-3)Gal(b1-4)GlcNAc(b1-3)Gal(b1-4)GlcNAc(b1-2)Man(a1-3)]Man(b1-4)GlcNAc(b1-4)[Fuc(a1-6)]GlcNAc
# Method in brief: as §1
# Man(a1-2)Man(a1-3)Man = target: Man(a1-2)Man(a1-3)Man
# Method in brief: as §1
# [7] = target: Man(a1-3)[Man(a1-6)]Man(a1-6)[Man(a1-2)Man(a1-3)]Man(b1-4)GlcNAc(b1-4)GlcNAc
# Method in brief: as §1
# Man(b1-4)GlcNAc = target: Man(b1-4)GlcNAc
# Method in brief: as §1
# [8] = target: Neu5Ac(a2-3)Gal(b1-3)GalNAc6S
# Method in brief: as §1
# [9] = target: Neu5Ac(a2-3)Gal(b1-4)GlcNAc(b1-2)Man(a1-3)[Neu5Ac(a2-3)Gal(b1-4)GlcNAc(b1-2)Man(a1-6)]Man(b1-4)GlcNAc(b1-4)GlcNAc
# Method in brief: as §1
# [10] = target: Neu5Ac(a2-6)Gal(b1-4)GlcNAc(b1-3)Gal(b1-4)GlcNAc(b1-3)Gal(b1-4)GlcNAc(b1-2)Man(a1-3)[Neu5Ac(a2-6)Gal(b1-4)GlcNAc(b1-3)Gal(b1-4)GlcNAc(b1-3)Gal(b1-4)GlcNAc(b1-2)Man(a1-6)]GalNAc
# Method in brief: as §1
# [11] = target: Neu5Ac(a2-6)Gal(b1-4)GlcNAc(b1-3)Gal(b1-4)GlcNAc(b1-6)[Gal(b1-3)]GalNAc
# Method in brief: as §1
# [12] = target: Neu5Ac(a2-8)Neu5Ac(a2-3)Gal(b1-4)GlcNAc
# Method in brief: as §1
# [13] = target: Neu5Ac(a2-8)Neu5Gc(a2-3)Gal(b1-4)GlcNAc
# Method in brief: as §1
binder,measurement,setting,value
B1,glycan array binding signal (z-score),[1],-0.2
same,glycan array binding signal (z-score),Gal3S(b1-4)Glc,0.301
same,glycan array binding signal (z-score),Gal6S(b1-3)GlcNAc,0.19
same,glycan array binding signal (z-score),[2],0.12
same,glycan array binding signal (z-score),GalNAc(b1-3)GalNAc,1.96
same,glycan array binding signal (z-score),[3],-0.398
same,glycan array binding signal (z-score),Glc(a1-6)Glc(a1-6)Glc,0.049
same,glycan array binding signal (z-score),Glc(b1-6)Glc,-0.768
same,glycan array binding signal (z-score),[4],1.69
same,glycan array binding signal (z-score),[5],4.66
same,glycan array binding signal (z-score),[6],1.77
same,glycan array binding signal (z-score),Man(a1-2)Man(a1-3)Man,0.611
same,glycan array binding signal (z-score),[7],0.28
same,glycan array binding signal (z-score),Man(b1-4)GlcNAc,-0.706
same,glycan array binding signal (z-score),[8],-0.135
same,glycan array binding signal (z-score),[9],-0.301
same,glycan array binding signal (z-score),[10],2.21
same,glycan array binding signal (z-score),[11],0.989
same,glycan array binding signal (z-score),[12],-0.464
same,glycan array binding signal (z-score),[13],18.3
